A selection: hits, their analogues and other compounds. The true share with any hit is near 1%.
FEN1 inh-1 – human FEN1 inhibition; P39748; Recombinant FEN1 flap cleavage, fluorescence, 15 min; Potency, µM (top dose mostly 114 µM), hits mostly inhibitors; 0.35% of 390,000 active; AID 588795; further: nearly all actives have a fitted effect of over 65% in size
Target sequence (P39748 whole entry, looked up): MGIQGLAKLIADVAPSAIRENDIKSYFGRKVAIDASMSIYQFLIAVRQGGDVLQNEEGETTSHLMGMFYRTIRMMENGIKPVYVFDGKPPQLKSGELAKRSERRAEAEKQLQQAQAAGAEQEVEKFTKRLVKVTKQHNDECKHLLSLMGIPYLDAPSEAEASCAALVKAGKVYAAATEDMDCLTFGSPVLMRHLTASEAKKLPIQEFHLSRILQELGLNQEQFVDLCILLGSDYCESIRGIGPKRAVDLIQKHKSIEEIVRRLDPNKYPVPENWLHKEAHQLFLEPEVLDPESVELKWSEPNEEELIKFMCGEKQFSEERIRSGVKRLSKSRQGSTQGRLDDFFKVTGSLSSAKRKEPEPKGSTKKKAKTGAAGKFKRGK
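FEN1 at 10 nM preincubated with compounds 15 min at room temperature, then flap DNA substrate added at 50 nM final. Signal read at 0 and 15 min; concentration-response fitted with four-parameter Hill equation.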
APEX1 inh – inhibitors of human APE1 endonuclease; Potency, µM (titrated, usually from 65.8 µM), hits mostly inhibitors; P27695; 0.35% of 350,000 active; recombinant APE1, TAMRA/BHQ-2 abasic DNA cleavage fluorescence; further: nearly all actives have a fitted effect of over 55% in size
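Compound pre-exposure to 0.75 nM APE1, 15 min at ambient temperature. Reaction initiated with 50 nM TAMRA/BHQ-2 THF substrate, read immediately in kinetic mode, 525 nm excitation, 598 nm emission.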
RECQ1 inh – RECQ1 (human) helicase inhibition | P46063 | RECQ1 DNA unwinding, red fluorescence kinetic read | Potency, µM (series often up to 57.3 µM), actives largely listed as inhibitors | 0.54% of 240,000 active | AID 2549; further: nearly all actives have a fitted effect of over 30% in size
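50 nM RECQ1T1 preincubated 15 min with compound in Tris pH 8.0 buffer with MgCl2, DTT, Tween-20 and 2.5 ug/ml poly(dI-dC); started with 200 nM TAMRA/BHQ-2 forked duplex and 2 mM ATP. Unwinding read as fluorescence (525/598 nm), two reads 2 h apart.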
WRN helicase inh – WRN helicase (human) inhibition. 0.46% of 360,000 active. Q14191. Potency, µM (titrated, usually from 114 µM), actives largely listed as inhibitors. AID 651768. WRN helicase unwinding, fluorescent forked duplex, kinetic; further: nearly all actives have a fitted effect of over 55% in size
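Enzyme (20 nM final) and test compound sit together 15 min at room temperature before substrate addition. Substrate is a single-forked duplex oligonucleotide (100 nM) labelled with fluorophore and quencher, with 2 mM ATP; helicase unwinding raises red fluorescence, read kinetically.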
L3MBTL1 block – L3MBTL1 (human) inhibition; AlphaScreen L3MBTL1–H3K9me1 peptide binding; 0.66% of 230,000 active; Q9Y468; Potency, µM (doses to about 57.1 µM), most hits filed as inhibitors; further: nearly all actives have a fitted effect of over 60% in size
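AlphaScreen assay: L3MBTL1 (50 nM final) was preincubated 30 min at room temperature with biotinylated H3(1-15)K9me1 peptide (75 nM final), then 30 min with library compounds; streptavidin donor and nickel chelate acceptor beads (10 ug/mL final) added, 30 min dark.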
BLM inh – inhibitors of human Bloom syndrome helicase BLM; P54132; recombinant BLM DNA unwinding, fluorescence dequenching; AID 2528; 0.2% of 350,000 active; Potency, µM (titrated, usually from 56.1 µM), actives largely listed as inhibitors; further: nearly all actives have a fitted effect of over 35% in size
FEN1 inh-2 – FEN1 inhibition, cherry-pick retest; shares compounds with FEN1 inh-1; FEN1 flap cleavage, TAMRA/BHQ2 fluorogenic DNA substrate; Potency, µM, actives largely listed as inhibitors; 79% of 880 active; AID 720498; further: nearly all actives have a fitted effect of over 60% in size
Numbers stand for hits; i = inactive; ? = inconclusive; nt = no result given; [ ] = dose if it differs, or a comment. The call rests on the fitted dose curve; in most records, active means well fitted curve in the direction sought with a large enough effect; inconclusive means small, poorly fitted or top-dose-only effect, or another doubt; inactive means no such curve, though single readings can be large; an effect the other way counts as inactive or inconclusive.

SMILES | FEN1 inh-1 | APEX1 inh | RECQ1 inh | WRN helicase inh | L3MBTL1 block | BLM inh | FEN1 inh-2
CCCCN(CC)CCCNC(=O)c1cc2c(-c3ccc(OC)c(OC)c3)nn(C)c2s1 | 35µM | i | nt | i | nt | i | 34
CCNc1ncc2nc(-c3ccc(OC)cc3)c(=O)n(CCc3ccccc3)c2n1 | nt | i | i | nt | nt | i | nt
COc1ccc(S(=O)(=O)N2CCN(C(=O)c3ccc([N+](=O)[O-])o3)CC2)cc1 | i | i[12.4 µM] | nt | i[11.6 µM] | nt | i | 76
O=C(N/N=C/c1cc(Br)c(O)c(Br)c1O)c1ccc2c(c1)OCCO2 | i | i | nt | i[11.6 µM] | nt | i | nt
O=c1c2cc([N+](=O)[O-])cc([N+](=O)[O-])c2[nH]n1-c1ccccc1 | i | i | nt | i | nt | i | nt
Cc1ccc(CCN2CC(C(=O)NC3CCCCC3)CC2=O)cc1 (stereo not given) | i | i | nt | i | nt | i | nt
O=C1Nc2c(Cl)cccc2C1=O | nt | nt | nt | i | nt | nt | nt
CN1CCc2ccc3c4c2[C@]1(C)Cc1cccc(c1-4)OCO3 | nt | ? | i | nt | nt | i | nt
CCOc1ccc(/C=C2\CCC(C3CCCC3)C2=O)cc1 (stereo not given) | i | i | nt | i | nt | i | nt
COc1ccc2c([N+](=O)[O-])c(Cl)[nH]c2c1 | 17.8µM | i | i | i[11.6 µM] | i | i | 33.8
CC(C)CN(C(=O)CN1C(=O)NC(c2ccccc2)(c2ccccc2)C1=O)C1CCS(=O)(=O)C1 (stereo not given) | i | i | nt | i | i | nt | nt
CC(C)N(C)c1ncnc2c1ncn2[C@H]1CN(C2CCCC2)C[C@@H](CO)O1 | nt | nt | nt | i | nt | nt | nt
CC(=O)c1cccc(NC(=O)c2cccc(N3C(=O)c4ccccc4C3=O)c2)c1 | ? | i | nt | ? | nt | i | ?
CCCNC(=O)c1ccc2c(=O)c(O)c(-c3cccc(Br)c3)[nH]c2c1 | 32µM | i | i | i[11.6 µM] | nt | i | 38
CN(C)c1ccc(CNC(=O)c2ccc3c(c2)N(C)C(=O)C2CCCCN32)cc1 (stereo not given) | i | nt | nt | nt | nt | i | nt
COC(=O)c1ccc(NC(=O)CSc2n[nH]c(CC(C)C)n2)cc1 | i | nt | nt | nt | nt | i | nt
CN(C)c1ccc(C=c2c3ccccc3n3c2c2c([n+]3C)CCCC2)cc1 | 22.4µM | nt | nt | 22.4µM | nt | nt | 30.1
Cc1cccc(NC(=O)COC(=O)c2ccc([N+](=O)[O-])o2)c1C | ? | ? | i | i | i | i | 21
CCCCC(=O)Nc1sc2c(c1-c1nc3ccccc3s1)CCN(C(C)C)C2 | nt | nt | nt | nt | nt | nt | 33.8
COc1ccc2[nH]c3c(=O)n(CCCCC(=O)NCCN4CCCC4)c(=S)[nH]c3c2c1 | ? | i | i | ? | nt | i | ?
NN1C(=O)/C(=C2/Sc3ccccc3N2CCCS(=O)(=O)O)SC1=S | 35.5µM | i | nt | i | i | i | ?
NC(=O)c1ccc(N=Cc2ccc([N+](=O)[O-])s2)cc1 | ? | ? | ? | i | 12.6µM | i | 6.75
CCCCn1c(NC(=O)c2ccccc2)nc2ccccc21 | i | i | i | i | i | i | nt
CC(=O)Nc1sc2c(c1-c1nc3ccccc3o1)CCN(C(C)C)C2 | nt | nt | nt | nt | nt | nt | 30.1
CCCC(=O)NC(c1cccs1)c1cc([N+](=O)[O-])c2cccnc2c1O (stereo not given) | i | i | i | ? | ? | i | nt
SMILES | FEN1 inh-1 | APEX1 inh | RECQ1 inh | WRN helicase inh | L3MBTL1 block | BLM inh | FEN1 inh-2
COc1cccc(C2c3c(ncn(CCCN4CCOCC4)c3=N)Oc3ccc4ccccc4c32)c1 (stereo not given) | nt | nt | nt | nt | nt | nt | 38
O=C(NC1=C(Nc2ccc(Cl)cc2)C(=O)c2ccccc2C1=O)c1ccccc1 | i | i | i | i | i | i | nt
CCOc1ccc2nc(NC3=NC(c4ccc(OC)cc4)CC(=O)N3)nc(C)c2c1 (stereo not given) | 79.4µM | ? | i | 50.1µM | i | i | 75.7
CC(C)=CCC1=C(OCC(=O)O)C(=O)c2ccccc2C1=O | ? | i | i | i[11.6 µM] | nt | ? | 38
COc1ccc2cc(CNCCOCCOCCNCc3ccc4cc(OC)ccc4c3)ccc2c1 | 39.8µM | nt | nt | ? | nt | nt | 37.9
Cc1c(CCC(=O)O)c(=O)oc2c(C)c3occ(-c4ccc(Br)cc4)c3cc12 | i | ? | nt | 63µM | nt | i | ?

Screens (PubChem)
